High-throughput results (PubChem BioAssay)
This is a sample that favours compounds with a hit; in the whole collection about 10% have one here.
JMJD2A Tudor – qHTS Assay for Inhibitors of JMJD2A-Tudor Domain; Lysine-specific demethylase 4A (Homo sapiens), O75164; AlphaScreen JMJD2A-Tudor / H3K4me3 peptide binding; Potency, µM (series often up to 114 µM), most hits filed as inhibitors; actives 4.4% (n = 390,000); AID 504339, 2011; also: nearly all actives have a fitted effect of over 50% in size
Six1-Eya2 blk – qHTS Assay for Inhibitors of the Six1/Eya2 Interaction. actives 0.56% (n = 360,000). AID 651725, 2012. activity change, % (test concentration not listed). AlphaScreen GST-Six1/His-Eya2 binding, biochemical; stronger effect = lower value; in the data active = activity change below about -65%; inconclusive = mostly about -30% to -63%
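Compounds are tested against tagged Six1 and Eya2 proteins bridged by glutathione donor and nickel acceptor beads; after a one-hour incubation at 37 °C without light, AlphaScreen emission is recorded.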
BAZ2B block – qHTS Assay for Inhibitors of BAZ2B | Bromodomain adjacent to zinc finger domain protein 2B (Homo sapiens), Q9UIF8 | AlphaScreen BAZ2B-H3K14Ac peptide displacement | Potency, µM (top dose mostly 114 µM), usual class: inhibitors | actives 4.4% (n = 360,000) | AID 504333, 2011; also: nearly all actives have a fitted effect of over 60% in size
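Compounds, titrated to a top concentration of 110 uM, were incubated 30 min at room temperature with preformed BAZ2B/acetyl-K14 H3 peptide complex (50 nM each). Proximity signal was measured by AlphaScreen after 20 min with beads.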
HP1b binding inh – HTS for Inhibitors of HP1-beta Chromodomain Interactions with Methylated Histone Tails | Chromobox protein homolog 1 (Homo sapiens), P83916 | AID 540317, 2011 | actives 0.56% (n = 390,000) | Potency, µM (series often up to 114 µM), actives largely listed as inhibitors | AlphaScreen HP1-beta / biotin-H3K9me3 peptide binding; also: nearly all actives have a fitted effect of over 70% in size
Target sequence (P83916 whole entry, looked up): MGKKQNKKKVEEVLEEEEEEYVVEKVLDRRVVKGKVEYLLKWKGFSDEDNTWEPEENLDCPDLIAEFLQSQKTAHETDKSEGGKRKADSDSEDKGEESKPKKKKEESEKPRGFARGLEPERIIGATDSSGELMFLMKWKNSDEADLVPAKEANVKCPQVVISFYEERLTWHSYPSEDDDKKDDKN
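AlphaScreen: HP1-beta (50 nM) preformed 30 min with biotin-H3(1-18)K9me3 peptide (50 nM) in PBS pH 7.4, 0.01% Tween-20. Compound added for 30 min at RT, then streptavidin donor/nickel chelate acceptor beads (10 ug/mL) for 30 min.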
CtBP-E1A inh – qHTS Assay for Inhibitors of the CtBP/E1A Interaction; activity change, % (concentration not given with the values); AlphaScreen GST-E1A/His-CtBP binding, 1536-well; stronger effect = lower value; actives 0.49% (n = 340,000); in the data active = activity change below about -65%; inconclusive = mostly about -30% to -63%
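AlphaScreen with 125 nM GST-E1A and 125 nM His-CtBP (5X stocks) in Tris pH 8.0, 300 mM NaCl, BSA, Tween 20, TCEP. Compounds preincubated 2 h at 37 deg C, then glutathione donor/nickel acceptor beads added for 1 h at 37 deg C in dark.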
G9a block – qHTS Assay for Inhibitors of Histone Lysine Methyltransferase G9a. actives 8.8% (n = 350,000). G9a H3K9 monomethylation, AlphaScreen, 2 h. Potency, µM (highest dose often 102 µM), actives largely listed as inhibitors; also: nearly all actives have a fitted effect of over 75% in size
Target sequence (Q96KQ7 913-1193 limits assumed): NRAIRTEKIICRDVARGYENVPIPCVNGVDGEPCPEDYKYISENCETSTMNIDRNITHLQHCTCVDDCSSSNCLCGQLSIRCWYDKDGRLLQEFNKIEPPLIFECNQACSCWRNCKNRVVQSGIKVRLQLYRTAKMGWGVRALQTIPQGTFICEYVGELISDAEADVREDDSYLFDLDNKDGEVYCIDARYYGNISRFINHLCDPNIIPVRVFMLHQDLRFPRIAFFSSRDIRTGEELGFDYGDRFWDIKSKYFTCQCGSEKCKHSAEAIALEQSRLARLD
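Signal arises when biotinylated H3K9 peptide, once monomethylated, bridges streptavidin donor and antibody-captured acceptor beads. Enzyme at 20 nM was preincubated 15 min with test compounds; peptide 500 nM and SAM 20 uM then reacted for 2 h.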
Numbers stand for hits; [ ] = another dose, or the depositor's remark. Unless noted, calls follow the shape of the dose curve; as a rule, active = well fitted inhibition curve with a large enough effect; inconclusive = small, poorly fitted or top-dose-only effect; inactive = no such curve, though single readings can be large or run the other way.

Screening COCCn1c(SCC(=O)c2ccc3c(c2)OCCO3)nnc1C(C)C returned JMJD2A Tudor 79.4µM, Six1-Eya2 blk inactive, BAZ2B block inactive, HP1b binding inh inactive, CtBP-E1A inh inactive and G9a block 17.8µM.
`CCSc1nnc2c(n1)OC1(CCCC1)Nc1ccccc1-2` gave JMJD2A Tudor inactive, Six1-Eya2 blk inactive, BAZ2B block inactive, HP1b binding inh inactive, CtBP-E1A inh inactive and G9a block 35.5µM.
Screening O=C(Cn1c(=O)oc2cccnc21)Nc1ccccc1Oc1ccc(Cl)cc1Cl returned JMJD2A Tudor inactive, Six1-Eya2 blk inactive, BAZ2B block inactive, HP1b binding inh inactive, CtBP-E1A inh inactive and G9a block inactive.
O=C(Nc1ccc(N2CCOCC2)cc1)C1CCCCC1 was read as JMJD2A Tudor inactive, Six1-Eya2 blk inactive, BAZ2B block inactive, HP1b binding inh inactive, CtBP-E1A inh inactive and G9a block inactive.
`O=[S+]([O-])(c1c(F)cccc1F)N1CCN([S+](=O)([O-])c2c(F)c(F)c(F)c(F)c2F)CC1` gave JMJD2A Tudor inactive.
Cc1ccc2c(c1)c1c(c(=O)n(Cc3ccccc3)c(=O)n1CC(=O)NCc1ccccc1Cl)n2C was read as JMJD2A Tudor inactive, BAZ2B block inactive, HP1b binding inh inactive and G9a block inactive.
`Cc1csc(NC(=O)c2cnc3ccccc3n2)n1` gave JMJD2A Tudor inactive, Six1-Eya2 blk inactive, BAZ2B block inactive, HP1b binding inh inactive, CtBP-E1A inh inactive and G9a block 45µM.
For COc1ccc2c(c1)c1nnc(SCC(=O)NC3CC3)nc1n2C the results were JMJD2A Tudor inactive, Six1-Eya2 blk inactive, BAZ2B block inactive, HP1b binding inh inactive, CtBP-E1A inh inconclusive and G9a block inconclusive.
Screening O=C(Nc1ccc2oc(=O)ccc2c1)c1ccc(-c2cccc([N+](=O)[O-])c2)o1 returned JMJD2A Tudor inactive, Six1-Eya2 blk inconclusive, BAZ2B block 35µM, HP1b binding inh inactive, CtBP-E1A inh inactive and G9a block inconclusive.
Screening COc1cccc(CNC(=O)c2cc3c(cc2Cl)N2CCCCCC2=NS3(=O)=O)c1 returned JMJD2A Tudor inactive, Six1-Eya2 blk inactive, BAZ2B block inactive, HP1b binding inh inactive, CtBP-E1A inh inactive and G9a block 11µM.
For COc1ccc(N2CCN(C(=O)C(=O)c3c[nH]c4ccccc34)CC2)cc1 the results were JMJD2A Tudor inconclusive, Six1-Eya2 blk inactive, BAZ2B block inconclusive, HP1b binding inh inactive and G9a block 45µM.
COc1ccc(C(=O)N2N=C(c3ccc(NS(C)(=O)=O)cc3)CC2c2cccs2)cc1 (stereo not given) was read as JMJD2A Tudor inactive, Six1-Eya2 blk inactive, BAZ2B block inactive, HP1b binding inh inactive, CtBP-E1A inh inactive and G9a block inactive.
For COc1ccc2c(c1)Cc1sc(NC(=O)c3ccc(Cl)cc3)nc1-2 the results were JMJD2A Tudor inactive, BAZ2B block inactive, HP1b binding inh inactive and G9a block inactive.
CCC(c1nnnn1Cc1ccc2c(c1)OCO2)N1CCN(c2ccc(OC)cc2)CC1 (stereo not given) was read as JMJD2A Tudor inconclusive, Six1-Eya2 blk inactive, BAZ2B block 32µM, HP1b binding inh inactive, CtBP-E1A inh inconclusive and G9a block 40µM.
Screening CN(C)CCNCCCOc1ccccc1-c1ccccc1 returned BAZ2B block 40µM and G9a block 8.9µM.
Screening O=C(N/N=C/c1ccc(O)c(O)c1)c1ccc(CSc2cccc3cccnc23)cc1 returned JMJD2A Tudor inconclusive, Six1-Eya2 blk inactive, BAZ2B block inconclusive, HP1b binding inh inconclusive, CtBP-E1A inh inactive and G9a block 35µM.
CN(Cc1nccn1C)C(=O)CC1C(=O)NCCN1Cc1ccccc1C(F)(F)F (stereo not given) was read as JMJD2A Tudor inactive, Six1-Eya2 blk inactive, BAZ2B block inactive, HP1b binding inh inactive, CtBP-E1A inh inactive and G9a block 50µM.
`CCCC(CCC)=NNc1ccc(S(=O)(=O)Nc2ccccc2OC)cc1[N+](=O)[O-]` gave JMJD2A Tudor 14µM, Six1-Eya2 blk inconclusive, BAZ2B block 10µM, HP1b binding inh 28µM, CtBP-E1A inh inconclusive and G9a block inconclusive.
CN1C2CCC1/C(=C\c1ccccc1F)C(=O)/C2=C/c1ccccc1F was read as JMJD2A Tudor inactive, Six1-Eya2 blk inactive, BAZ2B block inactive, HP1b binding inh inactive, CtBP-E1A inh inactive and G9a block 50.1µM.
`CCOC(=O)C1(Cc2ccccc2C(F)(F)F)CCN(C(C)CSC)CC1` (stereo not given) gave JMJD2A Tudor inactive, Six1-Eya2 blk inactive, BAZ2B block inactive, HP1b binding inh inactive and G9a block inactive.
Screening CCc1nnc2c(N3CCN(c4cccc(C)c4)C(C)C3)nc3ccccc3n12 (stereo not given) returned JMJD2A Tudor inconclusive, BAZ2B block inconclusive, HP1b binding inh inactive and G9a block inconclusive.
Screening CCN1CCc2nc(SCC(=O)Nc3ccc(OC)cc3)c(C#N)cc2C1 returned JMJD2A Tudor inactive, Six1-Eya2 blk inactive, BAZ2B block inactive, HP1b binding inh inactive, CtBP-E1A inh inactive and G9a block inconclusive.
`CCCCn1nnnc1C(c1cc2ccccc2o1)N1CCN(C(=O)OCC)CC1` (stereo not given) gave Six1-Eya2 blk inactive and CtBP-E1A inh inactive.
For O=C(NCCc1cn2ccccc2n1)C1CCCCC1 the results were JMJD2A Tudor inactive, Six1-Eya2 blk inactive, BAZ2B block inactive, HP1b binding inh inactive, CtBP-E1A inh inactive and G9a block inconclusive.
COc1cc(/C=N/n2c(-c3ccc4c(c3)NC(=O)CO4)csc2=Nc2cccc(C)c2)ccc1O was read as JMJD2A Tudor inconclusive, Six1-Eya2 blk inconclusive, BAZ2B block 8.9µM, HP1b binding inh inconclusive, CtBP-E1A inh inactive and G9a block 10µM.
`Cc1cccc(N=C2NN=C(c3ccc4c(c3)OCCO4)CS2)c1` gave JMJD2A Tudor inactive, Six1-Eya2 blk inactive, BAZ2B block inactive, HP1b binding inh inactive, CtBP-E1A inh inconclusive and G9a block inactive[12.7 µM].
Screening Cc1cc(NC(=O)C(C)SCC(=O)Nc2nnc(CC(C)C)s2)no1 (stereo not given) returned JMJD2A Tudor inactive, Six1-Eya2 blk inactive, BAZ2B block inactive, HP1b binding inh inactive, CtBP-E1A inh inactive and G9a block inactive.
`COc1ccc(NC(=O)c2ccc(-c3ccccc3Cl)o2)cc1` gave JMJD2A Tudor inactive, Six1-Eya2 blk inactive, BAZ2B block inactive, HP1b binding inh inactive, CtBP-E1A inh inactive and G9a block 79.4µM.
Screening Cn1c(=O)c(C(=O)COC(=O)c2cc(C(F)(F)F)nc3ccccc23)c(N)n(Cc2ccccc2)c1=O returned BAZ2B block inactive and G9a block inconclusive.
For CCOC(=O)c1cc2nc(-c3ccccc3)cc(C)n2n1 the results were JMJD2A Tudor inactive, Six1-Eya2 blk inactive, BAZ2B block inactive, HP1b binding inh inactive, CtBP-E1A inh inactive and G9a block 45µM.
